In the supplement of paper PMC11417369:
± gives the standard deviation of the averaged measurements. In all, about 25,000 sequences were measured (“ln(normalized median fluorescence intensity)”: median about 7.9, highest 2% from about 11 on). The entries come from a sample that favours the highest values as a whole.

What follows are sequences tested on PfAP2-I AP2 domain 3 (GST-tagged) (assay: gcPBM binding intensity (ln(normalized median fluorescence intensity)); higher = stronger DNA binding).
In short: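 The binding buffer was 1× PBS containing 1% milk, 0.2 mg/ml BSA, 0.5% salmon testes DNA and 0.03% Triton X-100. In it, GST-tagged P. falciparum DNA-binding domains expressed in E. coli were applied for 1 h to an Agilent 4 × 180k array of primer-extended double-stranded 36-bp intergenic genomic probes plus negative controls. Binding intensity, read with Alexa488 anti-GST antibody and a 488 nm scan, is the highest Masliner-normalised natural-log median intensity across replicate spots of either probe orientation.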
With “AAATTTAATTTTATATCACACATTAAATTTTAATGG [CACACA_site4251]” the “gcPBM binding intensity (ln)” value was 7.65 ± 0.58.
With “CGTTATATCAAAGGAGTGCATTATGAATACGTTTTA [GTGCAC_site9837]” the “gcPBM binding intensity (ln)” value was 11.4 ± 0.65.
With “ACTTTTATTCGCTTACGTACATATATTATATATTAT [XGTACX_site4459]” the “gcPBM binding intensity (ln)” value was 8.75 ± 0.55.
“ATAATATTTTATATAGTGCATTTGCTCATTATATAT [GTGCAC_site9528]” was tested, and the “gcPBM binding intensity (ln)” value was 9.85 ± 0.45.
“AAAAAAAAAAAAAAAAGTACATGAAAAAAAGAAGAA [XGTACX_site8384]” was tested, and the “gcPBM binding intensity (ln)” value was 8.7 ± 0.27.
For “ATATTTTAATTATAAAGTACATAAAAATATATAAAC [XGTACX_site6705]”, the “gcPBM binding intensity (ln)” value was 7.92 ± 0.35.
In the case of “TTAACTTTTTTATATGCACACATAAACAAGGATATA [CACACA_site8932]”, the “gcPBM binding intensity (ln)” value is reported as 9.57 ± 0.3.
In the case of “AACTTTTTTATATGCACACATAAACAAGGATATATA [CACACA_site2874]”, the “gcPBM binding intensity (ln)” value is reported as 10.1 ± 0.49.
For “GATAGATAATATTTTAGTACATAAACAATTAAATAT [XGTACX_site4125]”, the “gcPBM binding intensity (ln)” value was 7.91 ± 0.44.
For “TACAGATACAGATACACACACACACCGAAATAAATA [CACACA_site4865]”, the “gcPBM binding intensity (ln)” value was 7.84 ± 0.37.
TTCAAAAGATATATCGTGCACATATATATGATGAAA was tested, and the “gcPBM binding intensity (ln)” value was 11.155 ± 0.007.
In the case of “ATAATCAACATTAGGTGTACAAAATATGTATGTTTT [XGTACX_site6696]”, the “gcPBM binding intensity (ln)” value is reported as 8 ± 0.59.
In the case of TATGAACTTTTGGGGGTGCCTTAAAATGTATATTCT, the “gcPBM binding intensity (ln)” value is reported as 11.2 ± 0.53.
In the case of “ACATCATAAAATTTATGTACACATTTTTAATTATAC [XGTACX_site7759]”, the “gcPBM binding intensity (ln)” value is reported as 8.19 ± 0.19.
“TTTTTTTTTTTTGTAATACACACCACTATATGTTAT [CACACA_site1844]” was tested, and the “gcPBM binding intensity (ln)” value was 8.15 ± 0.73.
With TATATATATATATATGTGCACATTTTATTAAAATGT the “gcPBM binding intensity (ln)” value was 9.87 ± 0.15.
For “TATTTATAAATGAACACACACGCAATTTGAATCGAA [CACACA_site3371]”, the “gcPBM binding intensity (ln)” value was 8.04 ± 0.46.
With “TAATATATAACGTGCACACACACATTTACGTATGAA [CACACA_site1832]” the “gcPBM binding intensity (ln)” value was 10.86 ± 0.064.
“AATATAAAATAATGCACACATAAACAAAAAATCAAA [CACACA_site1371]” was tested, and the “gcPBM binding intensity (ln)” value was 10.9 ± 0.88.
In the case of “ATTATTATTATATTTTGTACATATGTAACAATATAT [XGTACX_site5780]”, the “gcPBM binding intensity (ln)” value is reported as 7.83 ± 0.47.
“GATAGACACGTGCACACATGCAATACTTTATTCAGT [TGCATGCA_site778]” was tested, and the “gcPBM binding intensity (ln)” value was 10.1 ± 0.32.
For “AGGATACACGGACACACACACATATAGATTTATATA [CACACA_site6552]”, the “gcPBM binding intensity (ln)” value was 8.14 ± 0.2.
In the case of “TTTTTTGAATTTAAAAGTACAGGCTTTTACCAAATA [XGTACX_site1356]”, the “gcPBM binding intensity (ln)” value is reported as 7.7 ± 0.45.
“AATATTTATATTTACACACACATAATACCTATATGT [CACACA_site6167]” was tested, and the “gcPBM binding intensity (ln)” value was 7.83 ± 0.42.
For “TAAAAGAAATAAGGTGCACACATATACATATATATA [CACACA_site8037]”, the “gcPBM binding intensity (ln)” value was 10.19 ± 0.071.
In the case of “CAAATAGCTAGCTGTGCACACAAACATATTTTCCAA [CACACA_site879]”, the “gcPBM binding intensity (ln)” value is reported as 9.66 ± 0.23.
For “ATATATCAAGGGAGTGAATGTTATGCATATGAATAT [TGCATGCA_negctrl_site573]”, the “gcPBM binding intensity (ln)” value was 7.82 ± 0.83.
“AGATATTATAATTAATGTACAAAAAGAAAAAATAGA [XGTACX_site8964]” was tested, and the “gcPBM binding intensity (ln)” value was 7.86 ± 0.64.
In the case of “TATGTATTTTTATGCACACATGCGTGGCTTATATAA [CACACA_site387]”, the “gcPBM binding intensity (ln)” value is reported as 10.9 ± 0.13.
In the case of “TCTTATATTATATTGTGTATTAAAATTTAACTTCAA [TGCATGCA_negctrl_site565]”, the “gcPBM binding intensity (ln)” value is reported as 7.83 ± 0.58.
In the case of “ATATTATGTGATTGTGCACACTGGAGATTTTTTTTA [CACACA_site1453]”, the “gcPBM binding intensity (ln)” value is reported as 10.9 ± 0.17.
With “TTATTTTATTTTTGTGCACACTGATAAATTGAAAAG [CACACA_site2949]” the “gcPBM binding intensity (ln)” value was 10.8 ± 0.22.
“GCATATATGGATATATAGGTATATATAAATGCAATA [GTGCAC_negctrl_site24]” was tested, and the “gcPBM binding intensity (ln)” value was 7.82 ± 0.71.
For ATACCTATTTGATGAGTGCATTATCCAATATATGTA, the “gcPBM binding intensity (ln)” value was 11.3 ± 0.65.
In the case of “AAAAATGAATTATTTTGTACATATATATATATATAT [XGTACX_site3410]”, the “gcPBM binding intensity (ln)” value is reported as 9.48 ± 0.54.
“AAAAATAAAAAAAAATTAAAATATATATATTTTGTT [TGCATGCA_negctrl_site102]” was tested, and the “gcPBM binding intensity (ln)” value was 7.49 ± 0.67.
“TGTATAACCTGTGTTACACACATTAAAATTTATATA [CACACA_site4449]” was tested, and the “gcPBM binding intensity (ln)” value was 7.67 ± 0.46.
For “TTTTTTATTATATAATTGTATATAAAATTATAATTT [GTGCAC_negctrl_site733]”, the “gcPBM binding intensity (ln)” value was 7.67 ± 0.47.
In the case of TAAATTAATAAACAAGTGCATATATATATATATATA, the “gcPBM binding intensity (ln)” value is reported as 10 ± 0.49.
For “ATATGTAGATGATATTATTACTTTTCAAAAATTCAA [CACACA_negctrl_site933]”, the “gcPBM binding intensity (ln)” value was 7.58 ± 0.39.
In the case of “TAAGAAATAAATAGTACACACATAGACACCCACCGA [CACACA_site1516]”, the “gcPBM binding intensity (ln)” value is reported as 8.86 ± 0.15.
With “TCACCATATAAACGTGCACACTACAAAAATATATAA [CACACA_site5413]” the “gcPBM binding intensity (ln)” value was 11 ± 0.24.
“TACAAATTTATATAAAGTACAAAAAATAATAAAAAT [XGTACX_site7355]” was tested, and the “gcPBM binding intensity (ln)” value was 8.1 ± 0.52.
In the case of “TTTGATAAATTATACACACACAATATATATAAAATA [CACACA_site2023]”, the “gcPBM binding intensity (ln)” value is reported as 7.72 ± 0.51.
For “TTTTATGCATGTGAAGTGCAAAATAAAAAATAAAAT [GTGCAC_site9612]”, the “gcPBM binding intensity (ln)” value was 10.8 ± 0.4.
For “TTTTTAAAATATTTAACACACAATTATAATGCATAA [CACACA_site3932]”, the “gcPBM binding intensity (ln)” value was 8.885 ± 0.035.
In the case of “TATCATTTATATATGTGTACTTATTTATTTATTTAT [XGTACX_site7961]”, the “gcPBM binding intensity (ln)” value is reported as 7.96 ± 0.28.
With “TAGAACAAATAAAACACACACATATAAATATAGATG [CACACA_site7325]” the “gcPBM binding intensity (ln)” value was 7.65 ± 0.73.
For TGAACTCAACAAAGGGTGCATAACAAAAATAGACGT, the “gcPBM binding intensity (ln)” value was 11.4 ± 0.23.
For “TGTATGTTTGGGTGCACACATAAATATTATATATAG [CACACA_site3397]”, the “gcPBM binding intensity (ln)” value was 10.5 ± 0.57.
With “AAAAAAAAAAATATAACACACAAAAAATTGTATCGA [CACACA_site1144]” the “gcPBM binding intensity (ln)” value was 7.53 ± 0.26.
“ACTTAATTTTTTTATTGTACATGTAAATGAGGGAAA [XGTACX_site6305]” was tested, and the “gcPBM binding intensity (ln)” value was 8.25 ± 0.26.
In the case of “TTTTTTCAATTTTTTTTAAATAAACCACAAAAAAAA [CACACA_negctrl_site1701]”, the “gcPBM binding intensity (ln)” value is reported as 7.74 ± 0.49.
In the case of “TATTCCTATATAAAGACACACATATGTAACTACGAT [CACACA_site4139]”, the “gcPBM binding intensity (ln)” value is reported as 7.68 ± 0.59.
“TATACGGACTCTAAGTGTACTTAAAATAATTCAAAC [XGTACX_site3606]” was tested, and the “gcPBM binding intensity (ln)” value was 7.75 ± 0.53.
“AAAGCACCCATGCACACACACAAAGGAAAAGAAAAA [CACACA_site6249]” was tested, and the “gcPBM binding intensity (ln)” value was 8.32 ± 0.38.
With TTTTTGTTATTATGTGTGCACATATATATATATATA the “gcPBM binding intensity (ln)” value was 10.3 ± 0.31.
In the case of “CTTGAAAAAATAAAAACACACAATGTGTTTTTGAAT [CACACA_site3283]”, the “gcPBM binding intensity (ln)” value is reported as 7.42 ± 0.68.
For “TTTTTTCTTAAAATTTGTACATAGTGCAATTTTTTT [XGTACX_site5509]”, the “gcPBM binding intensity (ln)” value was 9.5 ± 0.69.
